rTrxR1 inhibitor: qHTS Assay for Inhibitors of Mammalian Selenoprotein Thioredoxin Reductase 1 (TrxR1): qHTS | Thioredoxin reductase 1, cytoplasmic (Rattus norvegicus), O89049 | recombinant rTrxR1, NADPH fluorescence consumption, selenite substrate | Potency, µM (doses to about 114 µM), without a hit: top-dose activity change, negative = inhibition, most hits filed as inhibitors | 390,000 compounds, 1% hits | AID 588453, 2011; note: potency is the fitted concentration of half-maximal effect; % is set by controls: 0 for no effect and ±100 for the full control effect; nearly all actives have a fitted effect of over 65% in size
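Rat TrxR1 (90 nM in the dispensed reagent) was pre-reduced with 400 uM NADPH for 5 min at room temperature, then incubated with compound for 15 min. After 400 uM selenite was added, NADPH fluorescence (Ex 340/Em 450 nm) was followed for 8 min.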
GLS inh: qHTS for Inhibitors of Glutaminase (GLS) | AID 624170, 2012 | Glutaminase kidney isoform, mitochondrial (Homo sapiens), O94925 | Potency, µM (top dose mostly 45.5 µM), without a hit: at the top dose activity change, negative = inhibition, usual class: inhibitors | GLS enzymatic activity, qHTS titration | 410,000 compounds, 0.21% hits; note: potency is the fitted concentration of half-maximal effect; % is set by controls: 0 for no effect and ±100 for the full control effect
Target sequence (O94925 whole entry, looked up, canonical isoform): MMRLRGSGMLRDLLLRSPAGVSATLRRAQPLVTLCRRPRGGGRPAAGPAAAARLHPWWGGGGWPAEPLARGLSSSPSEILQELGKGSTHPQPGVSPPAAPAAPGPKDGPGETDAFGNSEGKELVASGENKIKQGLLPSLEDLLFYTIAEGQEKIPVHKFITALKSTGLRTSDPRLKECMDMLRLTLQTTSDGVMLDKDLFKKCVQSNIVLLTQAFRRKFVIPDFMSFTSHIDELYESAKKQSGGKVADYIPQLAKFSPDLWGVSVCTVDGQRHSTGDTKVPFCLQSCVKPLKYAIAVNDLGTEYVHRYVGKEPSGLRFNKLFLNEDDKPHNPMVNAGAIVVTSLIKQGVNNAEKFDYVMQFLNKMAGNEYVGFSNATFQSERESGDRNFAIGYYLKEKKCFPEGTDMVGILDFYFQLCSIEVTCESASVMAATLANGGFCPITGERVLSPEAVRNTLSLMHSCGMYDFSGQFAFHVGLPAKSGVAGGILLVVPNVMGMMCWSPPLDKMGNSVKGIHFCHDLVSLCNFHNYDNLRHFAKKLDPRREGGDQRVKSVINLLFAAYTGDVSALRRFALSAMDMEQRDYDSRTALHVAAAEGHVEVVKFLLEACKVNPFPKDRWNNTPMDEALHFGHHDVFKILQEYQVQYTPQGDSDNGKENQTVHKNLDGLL
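hKGA in 45 mM KH2PO4 (pH 8.2), 0.02% Tween-20 with compound, then 1mM L-Glutamine (stock as added) plus glutamate oxidase/HRP/Amplex red coupling mix. Fluorescence read initially and after 30 min at RT; signal change reflects glutamate formation.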
TrxR1 substrate: qHTS Assay for Substrates of Mammalian Selenoprotein Thioredoxin Reductase 1 (TrxR1): qHTS; Thioredoxin reductase 1, cytoplasmic (Rattus norvegicus), O89049; purified TrxR1 substrate turnover, NADPH consumption readout; Potency, µM (highest dose often 114 µM), for inactives: at the top dose activity change, negative = substrate turnover; 390,000 compounds, 0.01% hits; AID 588456, 2011; note: potency is the fitted concentration of half-maximal effect; % is set by controls: 0 for no effect and ±100 for the full control effect; nearly all actives have a fitted effect of over 50% in size
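Rat TrxR1, dispensed at 90 nM, was prereduced with 400 uM NADPH (final) for 5 min at ~22 deg C, then incubated with compound 15 min before 400 uM selenite. A first-read NADPH fluorescence drop versus no-compound background flagged substrates.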
mIDH1 inhibitor: qHTS for Inhibitors of mutant isocitrate dehydrogenase 1 (IDH1): qHTS; Potency, µM (doses to about 76.6 µM), for inactives: top-dose activity change, negative = inhibition, actives largely listed as inhibitors; IDH1-R132H enzyme, NADPH consumption, diaphorase/resazurin fluorescence; 390,000 compounds, 0.093% hits; Isocitrate dehydrogenase [NADP] cytoplasmic (Homo sapiens), O75874; AID 602179, 2012; note: potency is the fitted concentration of half-maximal effect; % is set by controls: 0 for no effect and ±100 for the full control effect; nearly all actives have a fitted effect of over 65% in size
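IDH1-R132H (0.5 ug/mL) preincubated 30 min with compound, then NADPH (0.016 mM) and alpha-KG (2 mM) added; 80 min at RT, pH 7.5. Remaining NADPH coupled via diaphorase/resazurin to fluorescence (540/590 nm); concentration-response curves normalized to no-enzyme control.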
IDH1 autofl: qHTS for Inhibitors of mutant isocitrate dehydrogenase 1 (IDH1): Cherrypicks Autofluorescence Interference | shares compounds with mIDH1 inhibitor | Resorufin detection reagent fluorescence interference, cell-free | inhibition of signal, % at 51.2 µM | 750 tested, under 10 active;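 note: 0% = wells with normal resorufin and full inhibition = wells lacking resorufin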
WT IDH1 inh: qHTS for Inhibitors of mutant isocitrate dehydrogenase 1 (IDH1): Cherrypicks in WT IDH1 | shares compounds with mIDH1 inhibitor | WT IDH1 enzyme, NADPH diaphorase/resazurin fluorescence | Potency, µM (doses to about 115 µM), inactives show top-dose activity change, negative = inhibition, most hits filed as inhibitors | 750 compounds, 9% hits | AID 623995, 2012;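 note: potency is the fitted concentration of half-maximal effect; 0% = full WT IDH1 enzyme control and full inhibition = no enzyme wells; nearly all actives have a fitted effect of over 55% in size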
mIDH1 confirm: qHTS for Inhibitors of mutant isocitrate dehydrogenase 1 (IDH1): Confirmation of Cherrypicks; shares compounds with mIDH1 inhibitor; IDH1 R132H enzyme, NADPH diaphorase/resazurin fluorescence; Potency, µM (series often up to 76.6 µM), inactives show at the highest dose activity change, negative = inhibition, most hits filed as inhibitors; 750 compounds, 83% hits; AID 624002, 2012; note: potency is the fitted concentration of half-maximal effect; nearly all actives have a fitted effect of over 50% in size
An asterisk follows results filed as active; ? = inconclusive; / = no result given; [ ] = another dose, or the depositor's remark. Sampled rows, rich in hits. Any-hit rate of the full collection: about 1.2%. Calls come from the whole dose curve; as a rule, active = well fitted curve in the direction sought with a large enough effect; inconclusive = small, poorly fitted or top-dose-only effect, or another doubt; inactive = no such curve, though single readings can be large; an effect the other way counts as inactive or inconclusive.

SMILES | rTrxR1 inhibitor | GLS inh | TrxR1 substrate | mIDH1 inhibitor | IDH1 autofl | WT IDH1 inh | mIDH1 confirm
CCS(=O)(=O)N1N=C(c2ccc(C)cc2)CC1c1cc2ccc(OC)cc2nc1Cl (stereo not drawn) | 22% | -7% | 7% | -4% | / | / | /
Cc1onc(-c2ccccc2Cl)c1C(=O)Nc1sc2c(c1C#N)CCC2 | -4% | / | -2% | -4% | / | / | /
O=C(OCC1OC(OC(=O)c2cc(O)c(O)c(OC(=O)c3cc(O)c(O)c(O)c3)c2)[C@@H](OC(=O)c2cc(O)c(O)c(OC(=O)c3cc(O)c(O)c(O)c3)c2)C(OC(=O)c2cc(O)c(O)c(OC(=O)c3cc(O)c(O)c(O)c3)c2)C1OC(=O)c1cc(O)c(O)c(OC(=O)c2cc(O)c(O)c(O)c2)c1)c1cc(O)c(O)c(OC(=O)c2cc(O)c(O)c(O)c2)c1 (stereo partly drawn) | / | 28% | / | / | / | / | /
CC(C)(C)c1ccc(C(=O)C[n+]2ccc(Cl)c3ccc(Cl)cc32)cc1 | 6% | / | 8% | / | / | / | /
Cc1ccnc2c(Cl)c(Cl)ccc12 | 5% | / | 4% | / | / | / | /
Cc1cc(C)nc(SCC(=O)NC2=NN=C(c3ccc(Br)cc3)CS2)n1 | -12% | 11% | 10% | ? | -3 | 140% | 45µM*
Cn1cccc1C(C(=O)NC1CCCCC1)N(C(=O)Cc1cccs1)c1ccc2c(c1)OCO2 (stereo not drawn) | 17% | 6% | -3%[57.1 µM] | ? | 7 | 0% | 11µM*
CCC(=O)Nc1cccc(NC(=S)NC(=O)c2ccc(C)cc2)c1 | ? | 18% | 0% | -1% | / | / | /
CCOC(=O)c1ccccc1NC(=O)c1cn(CC(C)C)c(=O)c2cc(OC)c(OC)cc12 | 14% | -1% | 9%[2.29 µM] | 45µM* | -7 | 1% | 14µM*
Cc1ccc(S(=O)(=O)Nc2ccc(S(=O)(=O)Nc3nccs3)cc2)cc1C | 22% | -9% | 0% | 52µM* | 2 | 15% | 45µM*
Cn1c2ccccc2c(=O)c2c(=O)n(-c3ccccc3)c(C3CCCCC3)nc21 | 6% | -25% | -2% | 12µM* | -2 | 25µM* | 4.5µM*
Cc1cc(NC(=O)CCC(=O)N(c2ccccc2C)C(C(=O)NC2CCCC2)c2ccccc2)no1 (stereo not drawn) | 5% | 0% | -2% | ? | 2 | 10% | 25µM*
CC(C)CC(NC(=O)CNC(=O)C(Cc1ccc(O)cc1)NC(=O)C(CO)NC(=O)C(Cc1c[nH]c2ccccc12)NC(=O)C(Cc1cnc[nH]1)NC(=O)C1CCC(=O)N1)C(=O)NC(CCCN=C(N)N)C(=O)N1CCCC1C(=O)NCC(N)=O (stereo not drawn) | / | 35% | / | / | / | / | /
CCOC1=C2CN(S(=O)(=O)c3ccc(C)cc3)[C@H](c3cccc4ccccc34)C[C@H]2C(C#N)(C#N)C(C#N)(C#N)C1 | / | -11% | / | / | / | / | /
CCCCN(CCCNC(=O)CN1N=C(c2ccccc2)CCC1=O)c1ccccc1 | 8%[57.1 µM] | 26% | 0%[57.1 µM] | -3% | / | / | /
Cc1cc(C)nc(N/N=C/C2=C(N3CCOCC3)C(=C/c3ccccc3)/CC2)n1 | -25% | 19% | -14% | 29µM* | -4 | 2% | 20µM*
C[C@@H](CO)[C@H](/C=C/c1ccccc1)CCO[Si](c1ccccc1)(c1ccccc1)C(C)(C)C | 18% | / | -2% | / | / | / | /
COC(=O)COc1ccc(-c2nnc(Nc3ccc(O)cc3)c3ccccc23)cc1 | -5% | 37% | -5% | 11% | / | / | /
CC(C(=O)O)c1ccc(/C=C2\CCCCC2=O)cc1 (stereo not drawn) | / | -18% | / | / | / | / | /
Cc1ccc(C2=Nc3ccc(Br)cc3C(c3ccncc3)=NN2)cc1 | 15%[57.1 µM] | 8% | -1%[57.1 µM] | 15µM* | 8 | 4% | 22µM*
Cc1ccc(N2C(=O)CCSC23C(=O)N(Cc2ccccc2)c2ccccc23)cc1F (stereo not drawn) | 22% | -10% | -3% | 22µM* | -7 | -18% | 25µM*
CC(=O)Oc1cc(O)c2c(c1)OC(c1ccc(OC(C)=O)c(OC(C)=O)c1)C(OC(C)=O)C2=O (stereo not drawn) | ? | 37% | -4% | 52µM* | 2 | 1% | ?
COc1ccc(N(C(=O)/C=C\C(=O)Nc2ccc(Cl)cc2)C(C(=O)NCc2ccco2)c2ccc(C)cc2)cc1 (stereo not drawn) | -14%[57.1 µM] | 4% | -5%[57.1 µM] | ? | 0 | 4% | -11%
Cc1oc2c(C)c3oc(=O)c(CCC(=O)O)c(C)c3cc2c1-c1ccccc1 | 1% | 26% | 1% | 23µM* | 0 | 50µM* | 13µM*
CCO[C@@H]1OC(C(=O)Nc2ccccc2)=C[C@H](c2ccc(C(F)(F)F)cc2)[C@H]1CCCO | 15% | 2% | -4% | ? | -4 | -4% | 22µM*
SMILES | rTrxR1 inhibitor | GLS inh | TrxR1 substrate | mIDH1 inhibitor | IDH1 autofl | WT IDH1 inh | mIDH1 confirm
CC(=O)N1CCc2c(sc3c2c(=O)n(-c2cccc(Cl)c2C)c(=O)n3Cc2ccccc2C)C1 | 20% | 2% | 4% | ? | -4 | 40µM* | 28µM*
N#Cc1ccccc1Cn1cc(/C=C/[N+](=O)[O-])c2ccccc21 | ? | 12% | 0%[57.1 µM] | 28µM* | 5 | ? | 20µM*
COc1cc(OC)c(NC(=O)NCc2ccc3c(c2)CCN3C(=O)c2ccccc2)cc1Cl | 32%[57.1 µM] | 2% | 5%[57.1 µM] | 2% | / | / | /
C/C(=N\Nc1ccc(C(=O)c2c(C)cc3ccccn23)cc1[N+](=O)[O-])c1ccc(O)cc1 | 28% | 3% | 2% | -8% | / | / | /
C=CCOc1ccc(Br)cc1/C=C1/SC(=Nc2ccc(C(=O)O)cc2)NC1=O | ? | -14% | 0% | 52µM* | 9 | 71µM* | 28µM*
O=C(NCc1ccco1)C(c1cccs1)N(C(=O)Cc1cccs1)c1ccccc1 (stereo not drawn) | ? | -1% | -2% | ? | -11 | 4% | ?
c1ccc2[nH]ccc2c1 | / | 4% | / | / | / | / | /
O=C(NC1CCCC1)C(c1ccc(F)cc1)N(C(=O)Cc1cccs1)c1ccc2c(c1)OCCO2 (stereo not drawn) | 3%[57.1 µM] | -4% | 8%[57.1 µM] | 10µM* | 6 | -8% | 6.3µM*
Cn1c2ccccc2c(=O)c2c(=O)n(C3CCCCCC3)c(C3CCCCC3)nc21 | -6% | 0% | -17% | 9.3µM* | 4 | 14µM* | 2.8µM*
